# Activity calls are given as the source filed them.
# Columns and labels:
# [1] = system: Plasmodium falciparum Sir2 (PF13_0152, Sir2A); experiment: Plasmodium falciparum Sir2A binding compounds – biochemical, small-molecule microarray, 635 nm fluorescence, primary screen (AID 1098); settings: fluorescence 635 nm, higher = more signal;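 also: score merges spot fluorescence intensity with its signal-to-noise ratio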
# [2] = probe aDKK1 binding to arrayed compounds – biochemical, biotinylated probe, 635/667 nm fluorescence, primary screen (AID 1099); settings: small-molecule microarray, higher = more signal;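 also: score merges 667nm spot fluorescence with signal to noise across triplicate slides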
# [3] = probe aCHRDL2 binding to arrayed compounds – biochemical, biotinylated probe, 635/667 nm fluorescence, primary screen (AID 1100); settings: small-molecule microarray, higher = more signal
# [4] = change in splice reporter luminescence, either direction, cell-based, HEK293, spliceosome inhibition project, primary screen (AID 1101); settings: HEK293 splicing luciferase reporter, 24 h, higher = more signal, called active from +8 up or from −8 down;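 also: HEK293 cells carrying a splicing-competent luciferase reporter gene; test concentration not given here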
# [5] = target: Fibroblast growth factor 10 (Homo sapiens) (UniProt O15520); experiment: compounds binding fibroblast growth factor 10 – biochemical, small-molecule microarray, 635 nm fluorescence, primary screen (AID 1102); settings: FGF10 binding, fluorescence 635 nm, higher = more signal
# [6] = system: glycogen synthase kinase-3 (GSK3A per assay name; protocol says GSK3B); experiment: compounds binding glycogen synthase kinase-3 – biochemical, small-molecule microarray, 635 nm fluorescence, GSK3A, primary screen (AID 1103); settings: fluorescence 635 nm, higher = more signal; also: the record names both GSK3A and GSK3B
# [7] = target: Epidermal growth factor receptor (Homo sapiens) (UniProt P00533); experiment: compounds binding epidermal growth factor receptor – biochemical, small-molecule microarray, 635 nm fluorescence, primary screen (AID 1104); settings: EGFR binding, higher = more signal;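 also: score merges 667 nm emission intensity with spot signal to noise over triplicate slides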
# [8] = target: Follistatin-related protein 3 (Homo sapiens) (UniProt O95633); experiment: compounds binding follistatin-related protein 3 – biochemical, small-molecule microarray, 635 nm fluorescence, primary screen (AID 1105); settings: FSTL3 binding, higher = more signal;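 also: score merges emission near 667 nm and signal to noise per printed spot across three slides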
# [9] = target: Dickkopf-related protein 1 (Homo sapiens) (UniProt O94907); experiment: small molecules binding DKK1 protein – biochemical, small-molecule microarray, 635 nm fluorescence scan, primary screen (AID 1106); settings: higher = more signal;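 also: score merges emission near 667 nm with signal to noise over three replicate slides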
# [10] = system: Inhibin beta A chain (activin A); experiment: small molecules binding activin A – biochemical, small-molecule microarray, 635 nm fluorescence scan, primary screen (AID 1107); settings: INHBA, higher = more signal;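 also: mouse activin A protein probed at 4.33 µg/mL on printed slides; score merges bound-protein fluorescence near 667 nm with spot signal-to-noise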
# [11] = system: Human papillomavirus type 1a protein E7 (residues 44-93); experiment: small molecules binding HPV E7 44-93 – biochemical, small-molecule microarray, residues 44-93, 635 nm fluorescence, primary screen (AID 1108); settings: fluorescence 635 nm, higher = more signal;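 also: E7 fragment applied at 1 µg/mL in TBST for 1 h at 4 C; score combines spot fluorescence with its signal to noise ratio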
# [12] = hepatitis C replication reporter changes, two-sided – Huh7 cells, luciferase reporter, HCV replication inhibitor project, primary screen (AID 1109); settings: Huh7 HCV replicon luciferase reporter, 48 h; higher = more signal;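 also: huh7 hepatoma cells harbouring a luciferase neomycin HCV replicon reporter; luciferase luminescence as measure of HCV replicon replication; test concentration not given here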
# [13] = target: Left-right determination factor 2 (Homo sapiens) (UniProt O00292); experiment: small molecules binding LEFTY2 protein – biochemical, small-molecule microarray, 635 nm fluorescence scan, primary screen (AID 1110); settings: higher = more signal
# [14] = target: Calmodulin-1 (Homo sapiens) (UniProt P0DP23); experiment: small molecules binding calmodulin-1 with EGTA – biochemical, small-molecule microarray, Cy5-labelled CALM1, profiling panel (AID 1111); settings: Cy5-CALM1 binding fluorescence, higher = more signal;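 also: labelled calmodulin applied in Tris saline Tween buffer holding calcium plus EGTA and DTT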
# [15] = target: Calmodulin-1 (Homo sapiens) (UniProt P0DP23); experiment: small molecules binding Ca-loaded calmodulin-1 – biochemical, small-molecule microarray, Cy5-labelled CALM1, plus calcium, artefact control for SMM control-protein annotation, profiling panel (AID 1112); settings: Cy5-CALM1 binding fluorescence, higher = more signal;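 also: score merges spot fluorescence with signal to noise from triplicate slides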
# [16] = probe aWnt5a binding to arrayed compounds – biochemical, biotinylated probe, 635/667 nm fluorescence, primary screen (AID 1113); settings: small-molecule microarray, higher = more signal;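 also: score merges 667 nm fluorescence intensity with signal-to-noise per printed feature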
# [17] = probe aShh binding to arrayed compounds – biochemical, biotinylated probe, 635/667 nm fluorescence, primary screen (AID 1114); settings: small-molecule microarray, higher = more signal;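 also: probe is biotin-labelled aShh protein from a stem cell growth factor screen; measures binding of labelled protein to compounds printed on the slide; score merges feature fluorescence at 667 nm with signal-to-noise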
# [18] = probe aNog binding to arrayed compounds – biochemical, biotinylated probe, 635/667 nm fluorescence, primary screen (AID 1115); settings: small-molecule microarray, higher = more signal;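 also: probe is biotinylated aNog protein used at 0.15 µg/mL for 1 h at 4 C; z-score combines 667 nm fluorescence of each spot with its signal to noise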
# [19] = target: Torsin-1A-interacting protein 1 (Homo sapiens) (UniProt Q5JTV8); experiment: compound microarray binding of lysate hLAP1 – cell lysate, small-molecule microarray, COS7 lysate, 635/667 nm fluorescence, primary screen (AID 1116); settings: 635 nm fluorescence, higher = more signal
# [20] = target: Alpha-bungarotoxin (Bungarus multicinctus) (UniProt P60615); experiment: compounds binding labelled alpha-BTX control protein – biochemical, small-molecule microarray, Alexa647 label, 635/667 nm fluorescence, artefact control for SMM control protein annotation, profiling panel (AID 1117); settings: alpha-BTX-A647 binding fluorescence, higher = more signal
# Alpha-bungarotoxin (Bungarus multicinctus), sequence (P60615 whole entry, looked up): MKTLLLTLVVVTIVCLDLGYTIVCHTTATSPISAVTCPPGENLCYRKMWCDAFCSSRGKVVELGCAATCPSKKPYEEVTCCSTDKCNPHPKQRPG
# Follistatin-related protein 3 (Homo sapiens), sequence (O95633 whole entry, looked up): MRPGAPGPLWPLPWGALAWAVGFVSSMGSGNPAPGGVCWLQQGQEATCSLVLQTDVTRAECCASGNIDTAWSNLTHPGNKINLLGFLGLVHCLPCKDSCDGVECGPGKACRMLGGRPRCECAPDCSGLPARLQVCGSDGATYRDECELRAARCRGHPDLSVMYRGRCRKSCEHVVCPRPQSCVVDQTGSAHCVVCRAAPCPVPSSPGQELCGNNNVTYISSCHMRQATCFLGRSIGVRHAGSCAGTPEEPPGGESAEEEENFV
# Fibroblast growth factor 10 (Homo sapiens), sequence (O15520 whole entry, looked up): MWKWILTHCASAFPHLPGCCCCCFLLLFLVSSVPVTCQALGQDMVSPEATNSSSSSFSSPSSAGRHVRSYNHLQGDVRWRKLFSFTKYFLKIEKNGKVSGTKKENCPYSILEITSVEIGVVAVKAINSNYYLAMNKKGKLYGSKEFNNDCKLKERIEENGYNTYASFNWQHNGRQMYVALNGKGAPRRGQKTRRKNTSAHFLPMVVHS
# Left-right determination factor 2 (Homo sapiens), sequence (O00292 whole entry, looked up): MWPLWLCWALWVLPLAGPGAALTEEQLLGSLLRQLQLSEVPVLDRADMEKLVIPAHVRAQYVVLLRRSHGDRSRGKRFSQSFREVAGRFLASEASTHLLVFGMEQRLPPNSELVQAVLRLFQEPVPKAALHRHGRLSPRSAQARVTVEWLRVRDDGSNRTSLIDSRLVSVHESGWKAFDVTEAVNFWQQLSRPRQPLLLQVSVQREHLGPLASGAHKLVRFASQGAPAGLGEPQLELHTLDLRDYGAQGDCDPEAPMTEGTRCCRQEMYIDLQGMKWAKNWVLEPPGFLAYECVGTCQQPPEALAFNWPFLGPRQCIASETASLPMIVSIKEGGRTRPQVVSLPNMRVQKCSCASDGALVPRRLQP
# Torsin-1A-interacting protein 1 (Homo sapiens), sequence (Q5JTV8 whole entry, looked up): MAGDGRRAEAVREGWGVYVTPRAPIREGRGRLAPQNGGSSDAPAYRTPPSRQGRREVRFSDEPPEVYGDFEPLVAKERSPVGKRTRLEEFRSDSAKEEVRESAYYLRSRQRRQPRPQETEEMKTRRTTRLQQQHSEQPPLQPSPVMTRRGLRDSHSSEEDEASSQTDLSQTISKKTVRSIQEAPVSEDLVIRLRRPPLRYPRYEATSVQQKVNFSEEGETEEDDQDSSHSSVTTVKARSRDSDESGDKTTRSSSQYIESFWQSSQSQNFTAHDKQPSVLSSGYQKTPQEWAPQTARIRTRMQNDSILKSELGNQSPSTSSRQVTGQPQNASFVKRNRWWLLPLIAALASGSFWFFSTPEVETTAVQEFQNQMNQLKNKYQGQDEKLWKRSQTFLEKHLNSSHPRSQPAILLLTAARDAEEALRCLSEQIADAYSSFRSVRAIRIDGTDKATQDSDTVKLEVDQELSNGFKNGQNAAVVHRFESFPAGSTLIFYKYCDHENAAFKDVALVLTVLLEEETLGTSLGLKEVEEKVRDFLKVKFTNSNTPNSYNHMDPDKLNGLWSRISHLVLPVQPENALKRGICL
# Epidermal growth factor receptor (Homo sapiens), sequence (P00533 whole entry, looked up): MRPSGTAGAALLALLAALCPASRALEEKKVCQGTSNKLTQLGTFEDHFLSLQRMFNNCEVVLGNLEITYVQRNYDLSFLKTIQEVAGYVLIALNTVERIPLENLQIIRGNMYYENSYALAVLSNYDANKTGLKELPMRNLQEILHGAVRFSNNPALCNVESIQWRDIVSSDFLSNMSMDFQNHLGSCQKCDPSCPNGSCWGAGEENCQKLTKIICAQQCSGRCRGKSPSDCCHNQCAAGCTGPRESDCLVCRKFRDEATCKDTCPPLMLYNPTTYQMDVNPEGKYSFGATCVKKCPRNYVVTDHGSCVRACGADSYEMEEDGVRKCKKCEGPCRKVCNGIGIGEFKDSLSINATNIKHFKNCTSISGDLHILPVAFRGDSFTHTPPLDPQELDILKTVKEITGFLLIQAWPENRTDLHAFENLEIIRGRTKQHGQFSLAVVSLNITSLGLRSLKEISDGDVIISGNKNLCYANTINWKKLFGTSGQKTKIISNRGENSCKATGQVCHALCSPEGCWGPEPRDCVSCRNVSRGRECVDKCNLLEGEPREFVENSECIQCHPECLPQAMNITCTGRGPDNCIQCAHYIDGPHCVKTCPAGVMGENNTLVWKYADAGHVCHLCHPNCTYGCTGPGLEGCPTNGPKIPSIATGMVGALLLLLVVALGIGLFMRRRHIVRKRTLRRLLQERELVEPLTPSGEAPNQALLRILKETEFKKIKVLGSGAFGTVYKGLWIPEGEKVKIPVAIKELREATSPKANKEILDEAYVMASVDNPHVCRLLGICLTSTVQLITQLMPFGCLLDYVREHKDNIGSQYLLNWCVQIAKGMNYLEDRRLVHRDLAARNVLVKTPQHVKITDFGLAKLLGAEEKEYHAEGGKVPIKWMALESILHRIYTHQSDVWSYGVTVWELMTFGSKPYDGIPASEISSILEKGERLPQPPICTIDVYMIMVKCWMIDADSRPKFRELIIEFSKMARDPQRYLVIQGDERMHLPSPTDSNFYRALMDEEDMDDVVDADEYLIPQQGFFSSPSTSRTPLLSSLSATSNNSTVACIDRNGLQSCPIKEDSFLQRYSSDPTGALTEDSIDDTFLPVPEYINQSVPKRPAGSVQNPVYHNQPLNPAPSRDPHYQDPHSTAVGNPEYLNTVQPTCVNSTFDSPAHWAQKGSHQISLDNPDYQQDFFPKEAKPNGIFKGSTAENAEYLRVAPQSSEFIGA
# Dickkopf-related protein 1 (Homo sapiens), sequence (O94907 whole entry, looked up): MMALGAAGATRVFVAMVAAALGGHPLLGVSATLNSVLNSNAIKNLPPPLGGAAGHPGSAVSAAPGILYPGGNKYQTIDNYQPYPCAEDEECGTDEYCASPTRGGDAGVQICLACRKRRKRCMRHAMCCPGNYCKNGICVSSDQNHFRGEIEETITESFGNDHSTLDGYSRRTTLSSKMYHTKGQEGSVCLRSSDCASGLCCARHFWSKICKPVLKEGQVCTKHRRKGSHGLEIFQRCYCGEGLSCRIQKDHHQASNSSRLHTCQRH
SMILES,composite z-score [1],composite z-score [2],composite z-score [3],z-score [4],composite z-score [5],composite z-score [6],composite z-score [7],composite z-score [8],composite z-score [9],composite z-score [10],composite z-score [11],z-score [12],composite z-score [13],composite z-score [14],composite z-score [15],composite z-score [16],composite z-score [17],composite z-score [18],composite z-score [19],composite z-score [20]
COc1ccc(C(=O)Nc2cccc(CN3C(=O)[C@@]4(O[C@@H](CCn5cc(CCO)nn5)[C@H]([Si](C)(C)c5ccc(OC)cc5)[C@H]4C)c4ccccc43)c2)cc1,0.758,-0.111,0.124,-1.16 (inactive),0.997,1.17,0.558,1.38,0.851,1.4,1.37,-5.15,0.714,0.468,0.308,-0.0403,0.13,0.153,0.602,1.6
COCCOC(=O)N1C(=O)[C@@]2(c3cc(C#CC4(O)CCCCCC4)ccc31)[C@H](C(=O)N1CCCCCCC1)[C@H]1C(=O)O[C@H](c3ccccc3)[C@H](c3ccccc3)N1[C@@H]2c1ccccc1OCCO,1.6,1.56,1.44,0.0811 (inactive),0.933,1.32,0.75,1.46,1.18,1.63,1.42,-1.61,0.487,1.79,1.22,0.265,0.906,2.36,1.62,1.49
CCC(CC)C(O)C1C=CC2C(=O)N(c3ccccc3)C(=O)C2N1Nc1ccc(C#N)cc1 (stereo not given),0.82,1.29,0.705,1.22 (inactive),0.783,1.27,0.231,0.78,-0.197,0.794,1.46,0.106,0.0717,1.67,0.55,0.275,0.57,1.78,0.602,1.08
CS(=O)(=O)CCOC(=O)C1=CC(c2ccc(CO)cc2)=CC(C2CC2)N(Cc2cc3c(cc2Br)OCO3)C=C1C(=O)OCCS(C)(=O)=O (stereo not given),0.848,0.296,0.351,0.883 (inactive),1.08,1.18,0.425,0.932,0.391,0.701,1.41,-2.3,0.462,1.38,0.23,-0.0124,0.171,0.446,1.18,1.77
COC(=O)c1ccc(OC)c(/C=C\CC(OC(C)=O)c2ccccc2)c1 (stereo not given),-0.22,-0.146,0.0946,-0.582 (inactive),-0.207,0.147,0.643,0.137,0.305,1.89,-0.5,-1.14,0.374,0.461,0.193,-0.237,0.0668,-0.397,-0.129,0.808
COCCOC(=O)N1C(=O)[C@@]2(c3cc(C#CCC(C(=O)OC)C(=O)OC)ccc31)[C@H](C(=O)N1CCN(c3ncccn3)CC1)[C@H]1C(=O)O[C@H](c3ccccc3)[C@H](c3ccccc3)N1[C@@H]2c1ccc(OCCO)cc1,1.56,-0.0747,0.0277,-0.923 (inactive),0.699,1.1,0.275,0.626,-0.0047,0.149,1.34,-0.974,0.521,0.505,-0.127,-0.0778,-0.2,-0.213,0.383,0.536
[N-]=[N+]=NCc1ccccc1C[C@@]1(C(=O)N2CCOCC2)N=C(c2ccc(OCCCO)cc2)O[C@@H]1c1ccccc1CN=[N+]=[N-],1.63,1.22,1.37,-0.429 (inactive),1.46,0.965,0.422,0.656,-0.0757,0.811,-0.422,-2.43,-0.269,2.2,1.06,0.324,0.167,-0.434,1.27,2.21
C=CC[C@@]1(C(=O)N2CCOCC2)N=C(c2ccc(OCCCO)cc2)O[C@@H]1c1ccccc1N=[N+]=[N-],0.904,1.01,1.08,-2.33 (inactive),1.31,0.951,0.279,0.606,0.174,1.16,1.45,-1.82,0.37,1.83,0.904,0.171,-0.043,1.82,1.47,1.8
[N-]=[N+]=NCc1ccccc1C[C@@]1(C(=O)NCC(O)CO)N=C(c2ccc(OCCCO)cc2)O[C@@H]1c1ccccc1CN=[N+]=[N-] (stereo not given in full),1.71,-0.0331,0.884,0.135 (inactive),1.33,0.712,-0.747,-0.203,-0.643,0.688,1.06,-1.73,-0.88,2.11,0.876,0.0219,0.269,2.29,2.01,1.5
COC(=O)[C@@]1(Cc2ccccc2)[C@H]2c3cc(C(=O)N4CCCC4)n(Cc4ccc(C)o4)c3C[C@H]2CN1C(=O)c1ccccc1,1.21,0.526,1.13,-2.62 (inactive),-0.143,0.0411,0.36,0.276,-0.578,1.23,0.114,-1.82,-0.334,1.58,-0.149,-0.213,-0.214,-0.153,0.618,0.326
O=C(CS)NCCCCCCNC(=O)[C@@H]1C[C@@H]2C(=O)N3CCC[C@H]3C(=O)N2[C@@H]1c1ccc(O)cc1,0.425,-0.207,0.597,0.552 (inactive),-0.252,0.691,-0.226,-0.32,0.17,-0.41,1.41,-0.695,-0.793,0.347,0.0689,0.0868,-0.0146,-0.264,1.35,0.139
